# About 14,000 (4.5%) of roughly 310,000 compounds showed an effect of 50% or more. The effect is printed as a negative number. The sample holds strong results, similar compounds and a random draw of the others, so the mix is not that of the screen.
# Molecular target: human ether-à-go-go-related gene (hERG) potassium channel (human, UniProt Q12809)
# Assay: primary screen, population patch clamp on CHO cells stably expressing hERG; higher = less effect of the substance
# 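Note: peak tail current of the secondary pulse compared with the same well before compound.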
# human ether-à-go-go-related gene (hERG) potassium channel, sequence (Q12809 whole entry, looked up): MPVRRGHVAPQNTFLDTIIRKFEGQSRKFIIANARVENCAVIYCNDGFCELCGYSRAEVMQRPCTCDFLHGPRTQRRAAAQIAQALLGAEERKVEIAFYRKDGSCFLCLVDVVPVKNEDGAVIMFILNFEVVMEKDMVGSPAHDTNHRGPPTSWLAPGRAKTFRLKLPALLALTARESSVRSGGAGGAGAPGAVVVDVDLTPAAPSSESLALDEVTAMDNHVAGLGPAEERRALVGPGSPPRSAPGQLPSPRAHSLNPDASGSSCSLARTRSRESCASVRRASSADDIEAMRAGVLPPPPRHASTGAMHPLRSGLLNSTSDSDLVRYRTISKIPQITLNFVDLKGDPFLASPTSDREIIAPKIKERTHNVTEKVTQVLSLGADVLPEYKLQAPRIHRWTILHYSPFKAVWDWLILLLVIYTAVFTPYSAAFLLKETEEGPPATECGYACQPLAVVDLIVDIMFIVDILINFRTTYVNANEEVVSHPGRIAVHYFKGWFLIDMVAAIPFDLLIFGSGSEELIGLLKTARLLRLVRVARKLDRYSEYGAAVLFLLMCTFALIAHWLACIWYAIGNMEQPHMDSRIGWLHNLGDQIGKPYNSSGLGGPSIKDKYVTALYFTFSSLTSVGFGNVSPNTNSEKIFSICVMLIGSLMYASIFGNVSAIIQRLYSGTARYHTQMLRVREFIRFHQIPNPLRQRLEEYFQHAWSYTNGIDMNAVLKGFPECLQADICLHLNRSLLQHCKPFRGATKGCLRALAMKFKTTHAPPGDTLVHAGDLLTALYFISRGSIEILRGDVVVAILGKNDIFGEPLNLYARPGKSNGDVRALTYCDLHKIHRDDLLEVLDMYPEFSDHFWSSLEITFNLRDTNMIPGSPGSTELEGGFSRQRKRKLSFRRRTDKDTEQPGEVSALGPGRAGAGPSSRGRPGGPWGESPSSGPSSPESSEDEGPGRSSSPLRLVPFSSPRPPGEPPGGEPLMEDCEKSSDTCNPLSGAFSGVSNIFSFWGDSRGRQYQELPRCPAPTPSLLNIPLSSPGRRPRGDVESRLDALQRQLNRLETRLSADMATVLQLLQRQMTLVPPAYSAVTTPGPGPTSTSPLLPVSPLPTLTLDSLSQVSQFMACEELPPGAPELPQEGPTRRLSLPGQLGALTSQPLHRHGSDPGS
row,Structure (SMILES),"hERG current change (%, negative = inhibition) at 10uM [%]"
1,O=C(CSc1nnc(C2CCCCC2)o1)Nc1ccccc1Cl,-11.5
2,Cc1sc2ncnc(SCC(=O)N3CCCC3)c2c1C,2.1
3,Cc1onc(-c2ccccc2)c1C(=O)NCC(O)c1ccccc1 (centres unmarked),5
4,O=C(C1CCCN1S(=O)(=O)c1cccc2nsnc12)N1CCCCC1 (centres unmarked),11
5,Cc1nc(SCCc2ccccc2)[nH]c(=O)c1C,19.6
6,COCCCn1c(C23CC4CC(CC(C4)C2)C3)n[nH]c1=S,-5.2
7,Cc1ccc(S(=O)(=O)c2cc3c(=O)n4ccccc4nc3n(CCc3ccccc3)c2=N)cc1,5.39
8,CC1CCN(CCCNC(=O)C2CCCN(c3ncnc4c3nc3n4CCCCC3)C2)CC1 (centres unmarked),-3.75
9,O=C(C1CC1)N1CCN(c2ccc([N+](=O)[O-])cc2-n2cccc2)CC1,-31
10,CNC(=O)c1ccsc1NC(=O)C1CCN(S(=O)(=O)c2ccc(Cl)s2)CC1,-54.9
11,O=C(Nc1c2c(nn1-c1ccc(Cl)cc1)CS(=O)(=O)C2)C1CC1,-26.8
12,CCCCn1c(NC(=O)C2CCCCC2)nc2ccccc21,4.63
13,C/C(=N\NC(=O)c1c(Br)c(C)nn1C)c1cccc(NC(=O)C2CCC2)c1,-19.4
14,Cc1ccc(S(=O)(=O)N(C)C)cc1NC(=O)COC(=O)c1c(-c2ccccc2)noc1C,-24.8
15,COCCN1CCN(c2c(C)c(C)nc3cc(-c4cccc(OC)c4)nn23)CC1,-15.6
16,N#Cc1nc(Cc2ccccc2)oc1NCCCn1ccnc1,-31.5
17,CC(CCc1ccccc1)N1CCN(C)CC1 (centres unmarked),-20.4
18,CN1CCN(C(=O)/C(=C/c2ccc(N(C)C)cc2)NC(=O)c2ccccc2)CC1,-17.5
19,O=C(CCCC(=O)N(CC(=O)NC1CCCC1)c1cccc(F)c1)Nc1ccccn1,4.77
20,CN1C2C=C(N(C(=O)c3ccc(Cl)cc3)c3ccccc3)CC1CC2.Cl (centres unmarked),-74
21,Cc1cc(S(=O)(=O)N2CCN(c3ccccc3C)CC2)ccc1F,1.78
22,COc1ccc(CN(C)C(=O)c2ccc(NS(=O)(=O)c3ccc(F)cc3)cc2)c(OC)c1,3.52
23,CC(Sc1nnc(COc2ccc(Cl)cc2)n1Cc1ccco1)C(=O)N1CCNC1=O (centres unmarked),-55.9
24,COc1ccc(NC(C)=O)cc1NC(=O)CN1CCN(CC(=O)Nc2ccc(Cl)cc2)CC1,-69.8
25,COc1ccccc1/C=C/C=N/N1CCN(Cc2ccccc2)CC1,-8.94

row,Structure (SMILES),"hERG current change (%, negative = inhibition) at 10uM [%]"
1,Cn1c(=O)c2c(nc(CN3CCc4ccccc4C3)n2Cc2ccccc2)n(C)c1=O,-17.5
2,O=C(c1ccco1)c1cn(Cc2ccc(Cl)cc2)c2ccccc12,15.9
3,CC(=O)Nc1cc2c(cc1C(=O)c1ccc(C)cc1)OCCO2,5.77
4,COCCCN(C(=O)c1ccco1)c1nc(-c2ccc(OC)cc2)cs1,1.81
5,CCN(C(=O)C(C)N1C(=O)/C(=C/c2cccs2)SC1=S)C1CCS(=O)(=O)C1 (centres unmarked),-27.3
6,Cc1ccc(NC(=O)c2sc3ncnc(N4CCN(c5ccccn5)CC4)c3c2C)c(C)c1,-48.4
7,CCCn1c(=N)n(CCOc2ccc(OC)cc2)c2ccccc21,-59.5
8,Clc1ccc2c(NNc3ccccc3Cl)ccnc2c1,7.9
9,CC1(CCc2ccc3c(c2)OCO3)NCCc2c1[nH]c1ccccc21.Cl (centres unmarked),-85.8
10,CC(CCc1ccc(O)cc1)N1CCC(Oc2ccc(C(=O)N3CCCC3)cc2)CC1 (centres unmarked),-55.7
11,Cc1cccc(C(=O)NCCCN(C)CCCNC(=O)c2cccc(C)c2)c1,-52.2
12,O=C1CC(N2CCOCC2)C(=O)N1CCc1ccccc1 (centres unmarked),6.86
13,O=C(N/C(=C\c1ccc(Cl)cc1)C(=O)N1CCOCC1)c1ccc([N+](=O)[O-])cc1,-83
14,COc1ccc(C2=NN(C(=O)CSc3nc(=O)n4cccc(C)c4n3)C(c3ccc(C)cc3)C2)cc1 (centres unmarked),4.53
15,COc1ccc(NC(=O)c2ccco2)cc1NC(=O)c1cccc(OC(C)C)c1,-96.7
16,Cc1ccc(CN2CCN(Cc3ccccc3F)CC2)cc1.O=C(O)C(=O)O,-12.2
17,CCN(CC1CCCN(CCc2cccc(OC)c2)C1)C(=O)c1ccoc1C (centres unmarked),-62.8
18,CC(C)Oc1ccc(S(=O)(=O)N2CCOCC2)cc1NC(=O)CN1C(=O)NC2(CCCC2)C1=O,-17.8
19,COc1ccc(C(=O)CSc2nnc(CNc3ccc(C)cc3C)n2Cc2ccco2)cc1,6.88
20,COc1cccc(NC(=O)CSc2nc(=O)n(CCN(C)C)c3c2CCCC3)c1,-49.9
21,COc1cc(C(=O)OC2C[C@H]3CC[C@@H](C2)N3C)ccc1O (some centres unmarked),-7
22,CNC(=O)NC(=O)COC(=O)c1n[nH]c2ccccc12,16.5
23,CC(C)[C@H](Nc1ccc(C(F)(F)F)cc1[N+](=O)[O-])C(=O)O.[Cl-],20
24,Cc1ccccc1-n1c(-c2ccc([N+](=O)[O-])cc2)nc2ccccc2c1=O,-0.532
25,COc1ccccc1/C=N/NC(=O)CC(=O)NCCc1ccccc1,12.1

row,Structure (SMILES),"hERG current change (%, negative = inhibition) at 10uM [%]"
1,CCCCn1c2ccc(C)cc2c2nnc(SCCN3CCCCC3)nc21,-74.3
2,O=C(NCCc1ccc(Cl)cc1)C(=O)c1c[nH]c2ccccc12,-10.8
3,CCc1nnc(NS(=O)(=O)c2ccc(N3C(=O)C4CC=C(Cl)CC4C3=O)cc2)s1 (centres unmarked),4.84
4,COC(=O)c1ccc(CN2C(=O)NC3(CCCCC3C)C2=O)o1 (centres unmarked),-11.4
5,O=C(CCn1cccc1)Nc1cccc(F)c1,0.101
6,C=CCn1c(SCC(=O)N2CCN(C(=O)c3ccco3)CC2)nc2sc(CC)cc2c1=O,-76.3
7,CN(Cc1ncc[nH]1)Cc1cn(-c2ccccc2)nc1-c1ccc2c(c1)OCO2,-60.1
8,CCOC(=O)C1CCN(C(=O)c2ccccc2CCc2ccccc2)CC1,-8.95
9,NC(=O)c1ncc(C(F)(F)F)cc1Oc1ccc(C(F)(F)F)cc1,24.9
10,CCN(CC)S(=O)(=O)c1ccc(C(=O)NCC2(N3CCOCC3)CCCCC2)cc1,-67.3
11,CCOc1cc(CNCCc2ccc(S(N)(=O)=O)cc2)ccc1OCc1ccccc1.Cl,-55.9
12,O=C(NCc1ccncc1)c1cn(-c2ccccc2)nc1-c1cccnc1,-62
13,CN(CCOc1ccc(Br)cc1)CC(O)COc1ccc(C#N)cc1 (centres unmarked),-16.3
14,CN(CC1CCOCC1)C(=O)CC1C(=O)NCCN1Cc1ccc(Cl)c(F)c1 (centres unmarked),10.4
15,Cc1cc(C)cc(OCC(=O)Nc2ccc(N3CCCC3)cc2)c1,11.9
16,CC1CC(C)CN(C(=O)C2CCCN(c3ncnc4c3nc3n4CCCCC3)C2)C1 (centres unmarked),-35.8
17,CCCC[n+]1ccn(C2=C([O-])c3ccccc3C(=O)/C2=N\S(=O)(=O)c2ccc(Br)cc2)c1,-20.7
18,COc1ccc2nc(N3CCN(C(=O)C4COc5ccccc5O4)CC3)sc2c1 (centres unmarked),-61.2
19,CC(C)C(=O)N1CCN(c2ccc([N+](=O)[O-])cc2Cl)CC1,-30.9
20,Cc1cccc(C)c1NS(=O)(=O)c1c(C)[nH]c(=O)[nH]c1=O,-14.2
21,Cc1c(Cl)c([N+](=O)[O-])nn1Cc1ccc(C(=O)N/N=C\c2cccc(Br)c2)o1,-38.7
22,Nn1c(SC/C=C/c2ccccc2)nnc1-c1cccnc1,23.4
23,O=C(CN1CCC(NC(=O)Nc2ccccc2)CC1)Nc1ccccc1F,-18.3
24,NC(=O)CC(NC(=O)Cc1ccc(Br)cc1)c1ccc(N2CCN(c3ccccn3)CC2)c([N+](=O)[O-])c1 (centres unmarked),17.2
25,O=C(NCc1cccnc1)c1ccc(Cl)c(S(=O)(=O)N2CCCCCC2)c1,-36.2

row,Structure (SMILES),"hERG current change (%, negative = inhibition) at 10uM [%]"
1,O=C(c1ccccc1)N1CCN(CCc2ccccn2)CC1,8.41
2,O=C(O)C(=O)O.c1ccc(CN2CCN(CCOCCOc3cccc4ccccc34)CC2)cc1,-43.3
3,COc1ccccc1OCC(=O)OCC(=O)Nc1ncc(Cl)cc1Cl,12.8
4,O=c1[nH]c(CN2CCN(C/C=C/c3ccccc3)CC2)nc2cc(Cl)ccc12,-106
5,CCN1CCN(c2ncc(C(=O)Nc3cc(Cl)ccc3OC)c3ccccc23)CC1,-61.5
6,CCCC(=O)Nc1cccc(-c2cn3ccsc3n2)c1,-47.5
7,COP(=O)(OC)C(NS(=O)(=O)c1ccccc1)C(Cl)(Cl)Cl (centres unmarked),23.8
8,COc1ccc(NC(=O)c2cc([N+](=O)[O-])ccc2N2CCNCC2)cc1,-44.5
9,COc1cc(CCN2C(=O)N[C@@H](CCc3ccccc3)C(C(C)=O)=C2C)cc(OC)c1OC,-12.6
10,Cc1ccc(-c2cccc(C(=O)NCc3ccccc3)n2)c2ccccc12,17.8
11,COc1ccc(C(=O)Nc2ccnn2C2CCN(CCC(C)c3ccc(C)o3)CC2)cc1 (centres unmarked),-67
12,Cc1nc(N)nc(N/N=C/c2c(F)cccc2Cl)n1,3.11
13,O=C1CCN(Cc2ccccc2)CCN1[C@H](CO)Cc1ccccc1,14.5
14,COc1ccccc1CNC(=O)c1cnccn1,0.0654
15,COc1ccccc1N(Cc1ccccc1)S(=O)(=O)c1cccc(C(=O)Nc2ccccn2)c1,10.5
16,CCCOc1ccc(N2C(=O)CC(SC(=NCC)NCC)C2=O)cc1 (centres unmarked),11.9
17,CCOC(=O)c1sc2nc(CC(=O)OC)nc(NCC(=O)OC)c2c1C,-9.05
18,CC(=O)NCCn1c(SCC(=O)c2ccccc2)nc2ccccc2c1=O,-29.9
19,COc1ccc(Cn2c(=O)[nH]c3cc(C(=O)N4CCN(c5ccc(OC)cc5)CC4)ccc3c2=O)cc1,10.1
20,Cc1ccc(CNC(=O)c2ccccc2-n2cnnn2)cc1,9.73
21,Cc1ccc(C(=O)OC2CCOC2=O)cc1NC(=O)c1ccco1 (centres unmarked),0.0901
22,CCOCCCNC(=O)C(c1ccc(Cl)cc1)N1CCN(C(=O)c2ccco2)CC1 (centres unmarked),-0.366
23,COc1ccc(-n2c(-c3ccccc3)nnc2-c2ccc(Cl)cc2)cc1,4.96
